High-throughput results as filed in PubChem BioAssay.
HSF1 inh – HSF1 inhibitors in luciferase reporter cells, primary screen, cell-based, NIH3T3, luminescence. NIH3T3-HGL HSE-luciferase, MG132-induced, luminescence 8 h; stronger effect = lower value. activity change, negative = inhibition, % at 7.5 µM (by protocol). hit rate 0.77% among 300,000;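 active = more than half of replicate wells show activity change below -50%, luminescence cut by over half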;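 note: luciferase reports HSF-1 transcriptional activity via heat shock element; 0% = median of DMSO wells and -100% = zero luminescence signal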
SMARCA2 act – SMARCA2 (BRM) function activators, primary screen, cell-based, luminescence, high throughput; MG213 cells, MMTV-luciferase reporter, dexamethasone, overnight; activation, % at 9.1 µM; hit rate 1% among 370,000; in the data active = activation above about 7.8%;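 note: 0% = vehicle wells and 100% = reference activator wells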
PG9 binder – binders of HIV-1 gp120 antibody PG9, primary screen, biochemical, TR-FRET. hit rate 0.43% among 360,000. AID 624416, 2012. inhibition, % at 6.7 µM. TR-FRET gp120-PG9 antibody binding; in the data active = inhibition above about 8.5%
FXN GAA850 act – FXN promoter activators, primary screen, cell-based, luciferase luminescence, HEK293 lucGAA850; HEK293 lucGAA850 FXN promoter luciferase reporter, 24 h; percent of 10 µM SAHA response; activation, % at 6 µM; hit rate 0.56% among 360,000;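 active = activation above the average of all compounds screened plus 3 SD, cutoff fixed separately per campaign, cut at about 7.5% in these data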;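 note: 0% = DMSO wells and 100% = 10 µM SAHA wells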
AI-2 QS mod – Vibrio harveyi AI-2 quorum sensing modulators, primary screen, JMH597 strain, luminescence/OD600 ratio | Vibrio harveyi JMH597 AI-2 luminescence/OD600 ratio, 9 h; stronger effect = lower value; strain lacks LuxN and CqsS sensors; 0 = neutral-control median | AID 2094, 2009 | activity change, % at 7.5 µM | hit rate 0.4% among 300,000; in the data active = activity change below about -75%, passing the limit was not always enough;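 note: luminescence divided by OD600 gain over 9 h not by final OD600 alone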
HSP90 refold inh – HSP90 inhibitors, primary screen, cell lysate, luminescence; hit rate 0.91% among 290,000; Heat shock protein HSP 90 (rabbit reticulocyte lysate; luciferase refolding); inhibition, % at 5.6 µM; AID 1789, 2009; Rabbit reticulocyte lysate, luciferase refolding luminescence, 3 h;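 active = inhibition above the screen-wide mean plus 3 SD, computed separately per campaign, cut at about 16% in these data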;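 note: 0% = DMSO wells and 100% = 60 µM geldanamycin wells; inhibitors lower the luminescence because luciferase stays unfolded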
PG9 binder conf – binders of anti-gp120 antibody PG9, confirmation, biochemical, TR-FRET; shares compounds with PG9 binder; TR-FRET PG9 antibody binding; inhibition, % at 6.7 µM; hit rate 90% among 1,500; in the data active = inhibition above about 9%
PGV04 Ab binding – binders of control antibody PGV04, counter-screen for PG9 antibody binder project, biochemical, TR-FRET, distinct HIV envelope site; TR-FRET PGV04 antibody-gp120 binding; shares compounds with PG9 binder; inhibition, % at 6.7 µM; hit rate 95% among 1,500; in the data active = inhibition above about 9.5%
Starred values were filed as active, the others as inactive; . = not tested or not shown. Most compounds without a hit are left out; they make up all but 3.4% or so of the library.

SMILES	HSF1 inh	SMARCA2 act	PG9 binder	FXN GAA850 act	AI-2 QS mod	HSP90 refold inh	PG9 binder conf	PGV04 Ab binding
O=C(Nc1ccc(F)cc1)OCc1cn(Cc2ccc(Cl)cc2)nn1	.	-3	.	.	.	.	.	.
CC(C)Sc1ncnc2c1oc1ccccc12	-1	0	-2	4	-9	5	.	.
CCCn1c(=O)c(C(=O)NCC2CCCO2)c(O)c2ccccc21 (configuration not stated)	-6	2	8.6*	2	2	0	12*	16*
COc1ccc(C(=O)Nc2nc3ccc(S(C)(=O)=O)cc3s2)cc1	-1	-3	46*	2	19	-2	41*	58*
CC1CCN(c2ncnc3c2cnn3-c2ccccc2)CC1	35	4	0	5	21	-3	.	.
COc1ccc(Nc2nc3cc(C)ccc3cc2C#N)cc1	2	-4	11*	2	12	-4	10*	15*
COc1cc(Br)cc(C(=O)N2CCc3ccccc32)c1OC	.	-2	1	1	.	.	.	.
COC(=O)c1cc(S(=O)(=O)NCC2CCN(C(=O)C(=O)c3cccs3)CC2)cs1	.	-4	-2	.	.	.	.	.
C[C@H](CO)N1C[C@H](C)[C@@H](CN(C)S(=O)(=O)c2ccc(F)cc2)Oc2cc(Br)ccc2S1(=O)=O	.	3	-1	.	.	.	.	.
CCOC(=O)Cn1c(=NC(=O)c2sc3ccccc3c2Cl)sc2cc(S(N)(=O)=O)ccc21	.	0	9.9*	-1	14	-1	12*	28*
Cc1nc(SCC(=O)Nc2nccs2)c(C#N)c(C)c1C	.	-2	33*	-5	.	.	44*	66*
C#CCNc1cccc2c1S(=O)(=O)N[C@H](C)CO2	.	-2	0	.	.	.	.	.
Cc1cc(-c2n[nH]c(=S)n2N=Cc2c3ccccc3cc3ccccc23)n[nH]1	.	-4	.	.	.	.	.	.
Cc1nn(-c2ccccc2)c2sc(C(=O)NCC3CCCO3)cc12 (configuration not stated)	.	-3	.	.	.	.	.	.
COc1ccccc1C(=O)NC(=S)N1CCc2ccccc21	-2	-1	0	1	9	-2	.	.
Cc1cc(Br)cn2c(Cc3cccc(F)c3)c(-c3ccc(C#N)cc3)nc12	.	1	9.2*	.	.	.	15*	21*
CCc1cccc(C)c1NC(=O)c1cc(=O)[nH]c2ccc(S(=O)(=O)N3CCOCC3)cc12	.	1	14*	-1	.	.	18*	28*
O=C(Nc1ccc2c(c1)CCC2)c1cnccn1	16	7	-3	3	18	-6	.	.
COc1ccc(/C(O)=C2/C(=O)C(=O)N(CCN(C)C)C2c2cccnc2)cc1C (configuration not stated)	-2	0	13*	2	24	0	22*	28*
COc1cc(C(=O)NCc2ccc(-c3nc4ccccc4s3)cc2)cc(OC)c1OC	22	5	10*	0	11	-6	19*	29*
Cc1nc(NCc2ccc(S(N)(=O)=O)cc2)c2c(C)c(C)sc2n1	0	-5	41*	2	3	0	22*	31*
Cc1nc(SCC(=O)Nc2ccccc2Cl)c2c(C)c(C)sc2n1	.	-2	19*	2	.	.	12*	17*
